Data reported in PubChem BioAssay AID1845 (The Scripps Research Institute Molecular Screening Center, 2009).
The campaign covered roughly 290,000 compounds. About 490 (0.17%) were called active. The list comes from a sample in which actives are over-represented; it also holds similar structures and randomly drawn compounds. A number with no mark means an inactive call. Cut-off read from the data, not from the text of the source: active = inhibition above about 37%; inactive = the rest.

Assay: DNA intercalator displacement agents – biochemical, FID fluorescence, artefact control for HCV NS3 helicase inhibitor project, primary screen (AID 1845);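 note: 0% = vehicle and 100% = reference compound; higher means more ethidium bromide displaced from hairpin DNA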
Settings: DNA fluorescent intercalator displacement, at 7.9 µM, stronger effect = higher value
`COc1ccc(-c2noc(C(C)NS(=O)(=O)c3ccc(NC(C)=O)cc3)n2)cc1` (configuration not stated) showed an inhibition of -8%. `CN1CCN(NC(=O)Nc2ccc(Br)cc2)CC1` gave an inhibition of -5.13%. `Cc1cccc(OCC(=O)NCCCNC(=O)c2ccccn2)c1` gave an inhibition of -16.1%. `CCc1cc(=O)oc2c(C)c(OCC(=O)N3CC[C@@]4(O)CCCC[C@H]4C3)ccc12` gave an inhibition of -29.5%. `Cc1sc2nc(SCCO)n(-c3ccccc3)c(=O)c2c1C` showed an inhibition of -17.8%. In the case of `CC1CN(C(=O)CCC(=O)NCCCN2CCC(Cc3ccccc3)CC2)c2cc(Cl)ccc2O1` (configuration not stated), the inhibition is reported as 41.2% (active). In the case of `CN(C)CCCn1c(SCc2ccc(Cl)cc2)nnc1-c1ccncc1`, the inhibition is reported as 3.61%. For `O=C(NC1CCCCC1)C1CCC(CNS(=O)(=O)c2ccccc2)CC1` (configuration not stated), the inhibition was -36.5%. Work on `COc1ccc(C(=O)COC(=O)Cn2cnc3c2c(=O)n(C)c(=O)n3C)c(OC)c1` yielded an inhibition of -23%. Compound `Cc1nnc(SCC(=O)N2c3ccccc3C(C)(c3ccc(Cl)cc3)CC2(C)C)s1` (configuration not stated) has an inhibition of -27.2%. Work on `Cc1cc(C)c2nc(SCCC#N)nc(C)c2c1` yielded an inhibition of -17%. With `COc1ccc(CCNC(=O)C(=O)NCC2OCCN2S(=O)(=O)c2ccc(F)cc2)cc1OC` (configuration not stated) the inhibition was -32.4%. Work on `Cc1ccc(S(=O)(=O)N(C)C)cc1NC(=O)C1Cc2ccccc2CN1C(=O)c1ccco1` (configuration not stated) yielded an inhibition of -29.3%. With `S=C(Nc1ccc(Cl)cc1Cl)N1CCCC1` the inhibition was 0.9%. `Cc1ccccc1OCC(=O)Nc1nnc(S(=O)(=O)N2CCCC2)s1` gave an inhibition of -35.4%. Compound `Cn1c(=O)c2ccccc2n(CC(=O)Nc2ccc3c(c2)OCCO3)c1=O` has an inhibition of -7.1%. Work on `Cc1ccc(C(C)C)c(OCCSc2nc3ccccc3n2CC(=O)O)c1` yielded an inhibition of -11.6%. Compound `Cc1c(Cl)cccc1NC(=O)NCCCN1CCCC1=O` has an inhibition of -5.46%. Compound `O=C(C1CC(=O)N(c2ccc(F)cc2)C1)N1CCN(c2ccccc2)CC1` (configuration not stated) has an inhibition of -24.8%. `COc1ccc(N2CCN(S(=O)(=O)c3cc(Br)cnc3N)CC2)cc1` gave an inhibition of -2.88%. With `O=C1NC(c2ccc(-c3ccccc3[N+](=O)[O-])o2)C(C(=O)c2ccc(Cl)cc2)C(O)(C(F)(F)F)N1` (configuration not stated) the inhibition was -16.8%. In the case of `CC(CN1CCCCC1)c1ccccc1` (configuration not stated), the inhibition is reported as 4.77%. Work on `C#CCOCCOCCOCCNc1nc(N2CCN(C(=O)[C@H](C(C)C)n3cc(CCO)nn3)CC2)nc(N2CCN(C(=O)[C@H]([C@@H](C)CC)n3cc(CCCN=C(N)N)nn3)CC2)n1` yielded an inhibition of 21.4%. For `CC(=O)c1ccc(NC(=O)c2sc3nc4n(c(=O)c3c2C)CCCCC4)cc1`, the inhibition was -25.9%. Work on `O=C(NCC(=O)N1CCN(c2ccccc2O)CC1)c1ccc2ccccc2c1` yielded an inhibition of -38.7%. `CCN(CC)CCCNC(=O)Cn1cnc2sc(C)c(S(=O)(=O)N3CCN(c4ncccn4)CC3)c2c1=O` showed an inhibition of 26.1%. With `COc1ccccc1NC(=O)C(C)OC(=O)CC1CCCC1` (configuration not stated) the inhibition was -26.3%. With `Cc1cc(C)c2c(n1)nn1c(N3CCOCC3)cc(C)nc21` the inhibition was -11.1%. Work on `O=C(/C=C/c1ccc([N+](=O)[O-])o1)NNC(=O)c1ccc(F)cc1` yielded an inhibition of -4.43%. `O=C(/C=C/c1ccco1)NC(=S)Nc1ccccc1Br` gave an inhibition of -8.41%. Compound `CC(=O)Nc1ccc(NC(=O)COc2ncnc3ccccc23)cc1` has an inhibition of -0.17%. With `Cc1cc(OCC(=O)N2CCN(c3ncccn3)CC2)ccc1Cl` the inhibition was -46.1%. For `C=CCOc1ccc(/C=C/C(=O)OCC(=O)NC2CCCCCC2)cc1`, the inhibition was -19.4%. `Cc1cc(C)c2c(Cn3ccnc3)cc(=O)oc2c1` gave an inhibition of -1.43%. Compound `Cc1ccc(C2CC(c3cccc(NS(C)(=O)=O)c3)=NN2S(C)(=O)=O)cc1` (configuration not stated) has an inhibition of -20.2%. `COc1ccc(S(=O)(=O)NNC(=O)Nc2ccc(C)cc2)c(OC)c1` gave an inhibition of -10.4%. Work on `Clc1nc(NC2CCCC2)nc(N2CCOCC2)n1` yielded an inhibition of -6.99%. `CCOC(=O)c1c(NC(=S)NC(=O)c2ccco2)sc2c1CCCC2` showed an inhibition of 0.98%. For `C#CCOCCOCCOCCNc1nc(N2CCN(C(=O)C(Cc3ccc(O)cc3)n3cc(C(N)CC(C)C)nn3)CC2)nc(N2CCN(C(=O)C(Cc3ccc(O)cc3)n3cc(C(N)C(C)CC)nn3)CC2)n1` (configuration not stated), the inhibition was 46.3% (active). In the case of `CN(CCO)S(=O)(=O)c1ccc2c(c1)C(=O)c1cc(S(=O)(=O)N(C)CCO)ccc1-2`, the inhibition is reported as 0.99%. Work on `CCN1CCN(c2ccc(S(=O)(=O)N3CCCCC3)cc2NC(=O)Cc2c(Cl)cccc2Cl)CC1` yielded an inhibition of 24.2%. `O=S(=O)(NCC1CC1)c1ccc(F)c(Cl)c1` gave an inhibition of -2.55%. With `OCCN1CCN(c2nnc(-c3ccccc3)c3ccccc23)CC1` the inhibition was -5.67%. `COc1ccc(OC)c(NC(=O)CN(Cc2ccc(Cl)cc2)S(C)(=O)=O)c1` showed an inhibition of -26.1%. Compound `CC(C)c1ccc(Nc2nnc(SCC(=O)c3nnc(-c4ccccc4)o3)s2)cc1` has an inhibition of -16.9%. With `CN(C)c1cccc(C(=O)N2CCC(n3nccc3NC(=O)C3CCOC3)CC2)c1` (configuration not stated) the inhibition was -16.7%. Work on `O=C(NCCN1CCOCC1)c1ccc(/C=C2\Sc3ccccc3N(Cc3ccc(F)cc3)C2=O)cc1` yielded an inhibition of 0.94%. Compound `CCOC(=O)C(NS(=O)(=O)c1ccc(C)cc1)(C(F)(F)F)P(=O)(OCC(C)C)OCC(C)C` (configuration not stated) has an inhibition of -11.5%. For `NC(=O)c1cc(S(=O)(=O)NCCCc2ccco2)cs1`, the inhibition was -3.13%. Work on `Cc1ccc(-n2c(SCC(=O)NCCC3=CCCCC3)nc3n[nH]c(C)c3c2=N)cc1Cl` yielded an inhibition of -27.4%. Work on `O=C(Nc1ccccc1)c1ccc2c(c1)OCCCO2` yielded an inhibition of -4.42%. With `COc1ccc(NC(=O)CN2C(=O)COc3ccc(S(=O)(=O)N4CCOCC4)cc32)c(OC)c1` the inhibition was -13.3%. In the case of `Cc1ccc(Nc2c3c(nc4ccccc24)CCC3)cc1`, the inhibition is reported as 6.54%. `CC(C)(C)c1ccc(/C=C/C(=O)NCCCn2ccnc2)cc1` gave an inhibition of 4.7%. For `COc1ccc(Br)cc1CN(C)CC(=O)Nc1cc([N+](=O)[O-])ccc1OC`, the inhibition was 0.14%. With `O=C(Nc1ccc(C(=O)N2CCCCC2)cc1)c1cccc([N+](=O)[O-])c1` the inhibition was -20.2%. In the case of `Oc1c(Cl)cc(Cl)c(Cl)c1Cc1c(O)c(Cl)cc(Cl)c1Cl`, the inhibition is reported as 42.8% (active).
